The results in this text go back to US20150152398, “Endoribonuclease and Methods of Use Thereof” (The Regents of the University of California, published 2015).

The test addresses T1, TtCas6A H37A (Thermus thermophilus HB8, H37A).
T1 chain: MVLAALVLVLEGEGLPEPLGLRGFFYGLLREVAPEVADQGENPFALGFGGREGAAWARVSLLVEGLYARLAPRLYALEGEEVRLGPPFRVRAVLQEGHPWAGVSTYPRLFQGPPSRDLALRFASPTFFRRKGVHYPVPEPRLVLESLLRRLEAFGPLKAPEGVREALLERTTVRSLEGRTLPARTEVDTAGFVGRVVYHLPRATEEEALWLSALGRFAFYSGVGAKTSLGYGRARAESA
As to the kind of experiment: EMSA; Kd in FIG. 24D only. To be noted: chain copies: 2 inferred; label: 5'-32P (EMSA); hairpin; ssRNA. The text has this: FIG. 22 illustrates that TtCas6A and TtCas6B both cleave repeats R1 and R3 and retain their cleaved products. (A) Sequences and predicted secondary structures of T. thermophilus CRISPR repeats. Sites of cleavage are indicated with blue arrows. TtCas6e (TTHB192) cleaves repeat R2, while TtCas6A (TTHA0078) and TtCas6B (TTHB231) both cleave repeats R1 and R3. (B) Cleavage product binding affinities of TtCas6A and TtCas6B enzymes. Maltose binding protein (MBP)-fused TtCas6A or TtCas6B were bound to in 5′-radiolabelled, vitro transcribed R1 and R3 RNAs. Bound and unbound fractions were resolved by electrophoresis on a native polyacrylamide gel and visualized by phosphorimaging. The data for these and all subsequent binding assays were fit with standard binding isotherms (solid line). Error bars on each data point denote standard error of the mean (SEM) from three independent experiments. (C) Experiments to confirm single turnover. RNA cleavage assays were carried out at indicated protein:RNA ratios. RNA cleavage was monitored using denaturing polyacrylamide gel electrophoresis. The data from these and all subsequent endoribonuclease activity assays were fit with single exponential curves to yield first-order rate constants. (Top to bottom: FIG. 22A, SEQ ID NOs: 1, 2, 55).
To test the importance of the stem sequence for substrate RNA recognition by TtCas6A, a series of EMSAs was performed using R1 repeat-derived RNAs that carried single base pair substitutions (C-G→A-U). All mutant RNAs contained the complete 5′ segment and additional two nucleotides downstream of the cleavage site. Compared to the wild-type RNA, substitution of any of the four C-G base pairs in the stem led to about five-fold decrease in affinity (FIG. 24C). This is consistent with the observation that the lower three C-G base pairs are specifically read out by Arg129. The binding defect observed upon mutation of the closing (uppermost) base pair could be due to loss of stability of the stem-loop structure, which is determined by the closing base-pair (Serra et al, 1993). To further investigate the protein determinants of RNA binding, we tested the TtCas6A mutants H37A and R129A and performed binding assays using substrates R1 and R3 (FIG. 24D).
A general note: In EMSA bound probe runs differently from free probe, usually more slowly.
As for GUUGCAAGGGAUUGAGCCCCGUAAGGGGAUUGCGAC, the binding signal is ~70 fold lower affinity than WT.

On to GUUGCAAACCUCGUUAGCCUCGUAGAGGAUUGAAAC, for which the binding signal is ~90 fold lower affinity than WT.
